Laboratory results from PubChem BioAssay (EPA / NIEHS).
Activity calls are given as the source filed them. Rule for the calls: active = hit-call score of the fitted dose curve at least 0.9, where 1 is the maximum; inactive = score below 0.9.

What was measured:
[1] = ATG_CRE_CIS: Attagene CIS-FACTORIAL HepG2 Assay for human cAMP Responsive Element (CRE) binding protein 3 (AID 2282926); settings: HepG2 CRE cis-reporter, Attagene multiplexed mRNA; actives raise or lower the signal
In short: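 We dosed HepG2 cells bearing multiple cis-promoter reporter units for 24 h and measured reporter mRNA by RT-PCR with capillary electrophoresis detection. Bidirectional concentration-response fitting used DMSO as negative control.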

[2] = target: CCAAT/enhancer-binding protein beta (Homo sapiens) (UniProt P17676); test: ATG_C_EBP_CIS: Attagene CIS-FACTORIAL HepG2 Assay for human CCAAT/Enhancer Binding Protein (C/EBP) beta (AID 2282927); settings: HepG2 Attagene cis-factorial transcription factor reporter; actives raise or lower the signal
In short: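 Following a 24 h incubation with test chemical, transfected HepG2 cells yielded RNA whose reporter transcripts were quantified by RT-PCR and fluorescent capillary electrophoresis, with DMSO serving as baseline for bidirectional fitting.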

[3] = ATG_CMV_CIS: Attagene CIS-FACTORIAL HepG2 Assay for human CMV (Internal Marker) (AID 2282928); settings: HepG2 CMV promoter reporter, transcription factor profiling; actives raise or lower the signal;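 note: endpoint acts as a background internal control marker rather than a target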
In short: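 After transient transfection of HepG2 with reporter transcription units driven by cis-regulatory promoters, cells receive test chemical for 24 h. Labeled reporter amplicons, digested with HpaI, are sized and quantified by capillary electrophoresis against DMSO.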

[4] = ATG_DR4_LXR_CIS: Attagene CIS-FACTORIAL HepG2 Assay for human Liver X Receptor (LXR), DR4 submotif (AID 2282929); settings: HepG2 Attagene DR4 cis-reporter, mRNA transcription; actives raise or lower the signal
In short: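 Readout: reporter transcript fluorescence after RT-PCR and capillary electrophoresis, fitted bidirectionally against DMSO controls. Human HepG2 liver cells carried transiently transfected multiplexed reporter constructs; endogenous transcription factor activity measured 24 h post-dosing.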

[5] = target: Aryl hydrocarbon receptor (Homo sapiens) (UniProt P35869); test: ATG_Ahr_CIS: Attagene CIS-FACTORIAL HepG2 Assay for human Aryl Hydrocarbon Receptor (Ahr) (AID 2282930); settings: HepG2 AhR cis-factorial reporter transcription; actives raise or lower the signal
In short: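 Values derive from bidirectional fitting against DMSO negative control. Underlying signal: cis-element reporter mRNA in transiently transfected HepG2, harvested 24 h post-dose and measured by RT-PCR plus capillary electrophoresis.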

[6] = ATG_AP_1_CIS: Attagene CIS-FACTORIAL HepG2 Assay for human Activator Protein 1 (AP-1) (AID 2282931); settings: HepG2 Attagene cis-factorial AP-1 reporter mRNA; actives raise or lower the signal
In short: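 Reporter transcripts were measured 24 h after dosing by RT-PCR and capillary electrophoresis of fluorescent fragments. Cells: HepG2 carrying transfected cis-regulated reporter constructs reading endogenous factor activity. Gain or loss fitted against DMSO.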

[7] = ATG_AP_2_CIS: Attagene CIS-FACTORIAL HepG2 Assay for human Activator Protein 2 (AP-2) (AID 2282932); settings: HepG2 AP-2 cis-reporter, Attagene transcription factor profiling; actives raise or lower the signal
In short: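 HepG2 cells were transiently transfected with multiple cis-promoter reporter transcription units and dosed for 24 h. Reporter mRNA was measured by RT-PCR with capillary electrophoresis fluorescence; bidirectional fits relative to DMSO baseline.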

[8] = ATG_BRE_CIS: Attagene CIS-FACTORIAL HepG2 Assay for human Bone Morphogenetic Protein (BMP) Response Element (BRE) (AID 2282933); settings: HepG2 BMP response element reporter, Attagene transcription factor profiling; actives raise or lower the signal
In short: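 Gain- or loss-of-signal was derived by bidirectional fitting against DMSO controls. The signal came from reporter mRNA, measured by RT-PCR and capillary electrophoresis, in HepG2 cells transiently carrying multiple reporter units and dosed for 24 h.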

[9] = target: Transcription factor E2F1 (Homo sapiens) (UniProt Q01094); test: ATG_E2F_CIS: Attagene CIS-FACTORIAL HepG2 Assay for human E2F Transcription Factor 1 (AID 2282935); settings: HepG2 Attagene cis-reporter, E2F reporter RNA transcripts; actives raise or lower the signal
In short: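 HepG2 cells transiently transfected with multiplexed cis-element reporter units, dosed for 24 h. Reporter mRNA measured by RT-PCR, 6-FAM primer-extension labeling, HpaI digestion and capillary electrophoresis; bidirectional fit versus DMSO baseline.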

[10] = target: Retinoic acid receptor alpha (Homo sapiens) (UniProt P10276); test: ATG_DR5_RAR_CIS: Attagene CIS-FACTORIAL HepG2 Assay for human Retinoic Acid Receptor Alpha (RARE), DR5 submotif (AID 2282934); settings: HepG2 Attagene cis-factorial RARE DR5 reporter, mRNA; actives raise or lower the signal
In short: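 Endpoint fitted in both directions relative to DMSO as negative control. It reflects DR5 cis-element reporter mRNA induction in transiently transfected HepG2 cells, measured 24 h after dosing through RT-PCR and fluorescent capillary electrophoresis.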

Measured: AC50

Sequence of Transcription factor E2F1 (Homo sapiens) (Q01094 whole entry, looked up): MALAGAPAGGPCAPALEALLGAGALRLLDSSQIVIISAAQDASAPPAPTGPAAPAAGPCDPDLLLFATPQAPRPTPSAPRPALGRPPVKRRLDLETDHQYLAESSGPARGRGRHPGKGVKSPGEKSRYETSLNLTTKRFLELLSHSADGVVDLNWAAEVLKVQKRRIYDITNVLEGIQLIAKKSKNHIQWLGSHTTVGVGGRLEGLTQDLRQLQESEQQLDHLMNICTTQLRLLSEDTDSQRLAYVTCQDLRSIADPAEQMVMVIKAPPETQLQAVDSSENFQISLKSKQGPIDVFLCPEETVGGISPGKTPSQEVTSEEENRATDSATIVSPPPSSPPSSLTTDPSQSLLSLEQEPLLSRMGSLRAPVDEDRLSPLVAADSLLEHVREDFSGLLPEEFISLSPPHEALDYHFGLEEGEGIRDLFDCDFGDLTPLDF
Sequence of CCAAT/enhancer-binding protein beta (Homo sapiens) (P17676 whole entry, looked up): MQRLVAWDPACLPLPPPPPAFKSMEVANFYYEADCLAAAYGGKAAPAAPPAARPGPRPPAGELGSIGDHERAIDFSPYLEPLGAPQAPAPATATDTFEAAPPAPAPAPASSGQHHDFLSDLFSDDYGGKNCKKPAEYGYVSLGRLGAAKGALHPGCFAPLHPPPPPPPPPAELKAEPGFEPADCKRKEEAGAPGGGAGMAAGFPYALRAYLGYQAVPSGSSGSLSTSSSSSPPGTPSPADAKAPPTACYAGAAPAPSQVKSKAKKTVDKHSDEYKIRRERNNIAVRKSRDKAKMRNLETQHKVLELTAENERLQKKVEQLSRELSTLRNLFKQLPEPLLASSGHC
Sequence of Aryl hydrocarbon receptor (Homo sapiens) (P35869 whole entry, looked up): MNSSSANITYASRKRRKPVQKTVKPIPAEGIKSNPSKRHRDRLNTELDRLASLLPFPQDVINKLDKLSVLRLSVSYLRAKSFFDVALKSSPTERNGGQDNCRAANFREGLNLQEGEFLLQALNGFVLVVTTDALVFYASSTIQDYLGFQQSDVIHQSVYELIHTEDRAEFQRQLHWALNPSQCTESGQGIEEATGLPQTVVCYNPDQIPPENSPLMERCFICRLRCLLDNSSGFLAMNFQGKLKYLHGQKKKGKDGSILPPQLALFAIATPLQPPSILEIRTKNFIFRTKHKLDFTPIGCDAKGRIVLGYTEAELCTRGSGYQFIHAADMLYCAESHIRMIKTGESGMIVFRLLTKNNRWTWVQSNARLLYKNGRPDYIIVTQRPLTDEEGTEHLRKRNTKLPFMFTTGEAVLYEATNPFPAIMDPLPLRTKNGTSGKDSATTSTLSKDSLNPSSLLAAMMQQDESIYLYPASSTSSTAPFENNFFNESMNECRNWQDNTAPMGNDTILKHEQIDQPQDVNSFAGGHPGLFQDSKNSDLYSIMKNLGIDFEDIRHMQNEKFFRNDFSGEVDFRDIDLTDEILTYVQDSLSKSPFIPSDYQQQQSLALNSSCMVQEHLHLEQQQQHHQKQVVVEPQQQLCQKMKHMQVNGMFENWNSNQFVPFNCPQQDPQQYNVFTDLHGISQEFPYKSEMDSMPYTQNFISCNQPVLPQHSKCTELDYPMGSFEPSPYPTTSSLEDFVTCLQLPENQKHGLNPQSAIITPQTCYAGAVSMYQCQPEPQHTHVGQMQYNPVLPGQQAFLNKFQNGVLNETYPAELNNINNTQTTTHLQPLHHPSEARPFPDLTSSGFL
Sequence of Retinoic acid receptor alpha (Homo sapiens) (P10276 whole entry, looked up): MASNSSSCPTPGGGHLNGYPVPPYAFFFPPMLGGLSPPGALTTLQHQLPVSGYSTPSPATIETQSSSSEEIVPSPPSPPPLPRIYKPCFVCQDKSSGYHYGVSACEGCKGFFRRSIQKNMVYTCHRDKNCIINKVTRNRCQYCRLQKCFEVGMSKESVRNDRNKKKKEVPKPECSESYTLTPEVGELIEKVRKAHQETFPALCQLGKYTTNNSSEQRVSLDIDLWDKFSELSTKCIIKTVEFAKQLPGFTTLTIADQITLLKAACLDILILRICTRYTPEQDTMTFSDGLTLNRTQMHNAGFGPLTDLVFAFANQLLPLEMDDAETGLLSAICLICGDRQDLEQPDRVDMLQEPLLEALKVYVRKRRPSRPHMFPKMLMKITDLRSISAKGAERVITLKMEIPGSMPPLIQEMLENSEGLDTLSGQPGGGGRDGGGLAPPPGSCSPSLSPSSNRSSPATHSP

CCCCN
not listed: [10]
inactive: all other assays above

CCCCCCOC(=O)CC
not listed: [10]
inactive: all other assays above

OCCOc1cccc(OCCO)c1
inactive: all assays above

C=CC(=O)NCOCC(C)C
not listed: [10]
inactive: all other assays above

O=Cc1ccc(Cl)c([N+](=O)[O-])c1
active: [1] 129 µM | [3] 168 µM | [4] 48.4 µM | [6] 25.8 µM | [8] 131 µM
inactive: [2] | [5] | [7] | [9]

OCCN1CCNCC1
not listed: [10]
inactive: all other assays above

CC(C)(COC(=O)c1ccccc1)COC(=O)c1ccccc1
not listed: [10]
inactive: all other assays above

CCCCCC=CCC(=O)OC
inactive: all assays above

Cc1ccc(C(C)C)cc1O
not listed: [10]
inactive: all other assays above

O=[N+]([O-])c1ccc(Nc2ccc(Nc3ccccc3)c(S(=O)(=O)O)c2)c([N+](=O)[O-])c1
active: [4] 100 µM | [5] 31.9 µM | [6] 147 µM
not listed: [10]
inactive: all other assays above

CN(CCOc1ccc(CC2SC(=O)NC2=O)cc1)c1ccccn1 (centres undefined)
not listed: [10]
inactive: all other assays above

NC(=O)c1ccccc1Cl
active: [1] 61.2 µM | [6] 27 µM | [7] 76.4 µM
not listed: [10]
inactive: all other assays above

O=[N+]([O-])c1cc(C(F)(F)F)ccc1Cl
not listed: [10]
inactive: all other assays above
